Whole data set: some 39,000 sequences, median “fluorescence intensity (a.u.)” near 4,300, cut for the highest 2% near 39,000. Shown is part of a subset that was picked to be rich in the highest values.
What follows are sequences tested against T1, OsSMF1 (Oryza sativa, UniProt Q6ZLB0 1-436) (assay: protein-binding microarray (RPBM); PBS, 2% BSA, 51.3 ng/ul salmon testes DNA, 50 uM zinc acetate, 200 nM TF, 25 C, 1 h; high values mean tight binding). Settings: protein: recombinant; tags: N-terminal polyhistidine and DsRed monomer fusion (pET32a); chain copies: 2; label: CyDye5-dUTP incorporated in the synthesized complementary strand; 3' TTTTT single-stranded linker to array surface; dsDNA, one strand shown.
T1 sequence: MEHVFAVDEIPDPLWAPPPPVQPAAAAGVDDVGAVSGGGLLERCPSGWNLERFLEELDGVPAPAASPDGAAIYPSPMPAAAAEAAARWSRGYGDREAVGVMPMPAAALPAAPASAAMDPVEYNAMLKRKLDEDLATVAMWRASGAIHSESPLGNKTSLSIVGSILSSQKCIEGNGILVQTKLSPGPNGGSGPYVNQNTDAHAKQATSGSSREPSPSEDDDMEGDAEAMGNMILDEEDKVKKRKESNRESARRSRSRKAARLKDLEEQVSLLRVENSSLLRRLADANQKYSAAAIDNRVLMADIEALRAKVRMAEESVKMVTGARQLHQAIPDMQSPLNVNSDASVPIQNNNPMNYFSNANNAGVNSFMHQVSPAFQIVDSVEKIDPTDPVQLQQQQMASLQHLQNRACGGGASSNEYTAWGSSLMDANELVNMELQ
In short: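 Binding signal here means per-feature fluorescence intensity in arbitrary units. The values were read on an Axon 4000B scanner after a custom Agilent array, double-stranded by primer extension with Cy5-dUTP, was incubated with 200 nM protein at 25 °C for 1 h in PBS with 2% BSA, salmon testes DNA and 50 µM zinc acetate, then washed. The proteins were transcription factors with an N-terminal polyhistidine tag and DsRed, expressed in E. coli BL21-CodonPlus and purified on Ni–NTA.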
With “CGAAAATGATCTGACACTTATTCGAAAGCAACGTCACAAGCGGAGTCACCTAGTGCAG” the binding signal was 4300 fluorescence intensity (a.u.). With “TAATCCAGTACTACTTGCTGTGACAGTGTGATGTGCTTGTCGGAGTCACCTAGTGCAG” the binding signal was 3540 fluorescence intensity (a.u.). For “CAGGGAGCATTGAGATTCACTTTGTCACGATGGTAATATACGGAGTCACCTAGTGCAG”, the binding signal was 22600 fluorescence intensity (a.u.). With “ATTTATCATTATTAACTAATAATAACATTGATGTAATTAACGGAGTCACCTAGTGCAG” the binding signal was 3400 fluorescence intensity (a.u.). For “GTAAGTTGAATGATGTCATATATTTAATTTTACGGTAAGTCGGAGTCACCTAGTGCAG”, the binding signal was 6940 fluorescence intensity (a.u.). For “CGAGGTGAGGCGGAGGGGAGGCAGAGGGGTAGAGGAGGGTCGGAGTCACCTAGTGCAG”, the binding signal was 5260 fluorescence intensity (a.u.). For “TCTCCCCTCTCCTTCCTCCTCTCCTTTCCCCTCCTCTCTTCGGAGTCACCTAGTGCAG”, the binding signal was 17100 fluorescence intensity (a.u.). In the case of “TATGACATGTGGGCCAACTGCCAAGCAGCCTTACTTGACGCGGAGTCACCTAGTGCAG”, the binding signal is reported as 3360 fluorescence intensity (a.u.). For “ATTCGTCTGAAAATTGTGTTTCACATGCGTCATTTCTCTACGGAGTCACCTAGTGCAG”, the binding signal was 5080 fluorescence intensity (a.u.). For “TTGTCGTCCACGCCGCCATCTCCTTGGTCATCCGCAACAACGGAGTCACCTAGTGCAG”, the binding signal was 3430 fluorescence intensity (a.u.). For “CCACACACTTATGAACACGAGTACAGCCGATGCCCTATAACGGAGTCACCTAGTGCAG”, the binding signal was 3390 fluorescence intensity (a.u.). “GTCCGTCTTGTTTTCTCCTGCGTCACAATTGTCCCGTATTCGGAGTCACCTAGTGCAG” was tested, and the binding signal was 4280 fluorescence intensity (a.u.). With “CGTGATCAATTCGCCTCATGCTGGCGTGACGCGGACCGAGCGGAGTCACCTAGTGCAG” the binding signal was 6720 fluorescence intensity (a.u.). In the case of “TCTACTGCAATTAGTTGATTCAGCTAGTAGCAAACATAATCGGAGTCACCTAGTGCAG”, the binding signal is reported as 54800 fluorescence intensity (a.u.). “AAGCTTTGCATTTGGGCGCTGGGCATGTCAGCGTCCGGTTCGGAGTCACCTAGTGCAG” was tested, and the binding signal was 4440 fluorescence intensity (a.u.). For “GCCGCTACAAACCGTGGGCAAGACGTGTCGCCATGGGAGCCGGAGTCACCTAGTGCAG”, the binding signal was 4560 fluorescence intensity (a.u.). “CGCCATGGGAGCACTCCCCATCTTGTCCTCTACCGCCGCGCGGAGTCACCTAGTGCAG” was tested, and the binding signal was 3250 fluorescence intensity (a.u.). “GCAGTGGCTAAGCTTAAGCTCAGGTATGATGACTCGTTGGCGGAGTCACCTAGTGCAG” was tested, and the binding signal was 3610 fluorescence intensity (a.u.). For “CCAATTTGACGTGAAATGTTTAGATGATCTCTTGCCAGTACGGAGTCACCTAGTGCAG”, the binding signal was 3150 fluorescence intensity (a.u.). For “AGAATCGCTTATATTATGGGACGGACGTAACATATAGAAGCGGAGTCACCTAGTGCAG”, the binding signal was 41100 fluorescence intensity (a.u.). With “GAAAACTAGTCCAAAATGAGTCTTTGCTTCAATGCAAACGCGGAGTCACCTAGTGCAG” the binding signal was 39000 fluorescence intensity (a.u.). For “GACGGGCGGCGGTGGGGCTGACGCGGGCGACGGAGGGGCTCGGAGTCACCTAGTGCAG”, the binding signal was 6720 fluorescence intensity (a.u.). In the case of “GTCGGCCCATGAATATGCTGACGTCACTTTTGAGCCCACTCGGAGTCACCTAGTGCAG”, the binding signal is reported as 36600 fluorescence intensity (a.u.). “AGAGGGGCAGAGAGAGAGAGTGAGTGAGAAAGAGATCAAGCGGAGTCACCTAGTGCAG” was tested, and the binding signal was 56600 fluorescence intensity (a.u.). “CAATTTAATGCTACTTATCTCACATGATGTCTTGGATGTTCGGAGTCACCTAGTGCAG” was tested, and the binding signal was 3980 fluorescence intensity (a.u.). With “TAGAGAAAGCAAAGCACATACATAGGCTAATTCTCCTTTACGGAGTCACCTAGTGCAG” the binding signal was 39200 fluorescence intensity (a.u.). For “CGCGCTGTCTGCACCGCCGCCGCCGCCGCCGGCGGAACCCCGGAGTCACCTAGTGCAG”, the binding signal was 25200 fluorescence intensity (a.u.). With “CCTTAGACCTTCTGGATTACATCGTAAGCTGGCTTCTCCTCGGAGTCACCTAGTGCAG” the binding signal was 3490 fluorescence intensity (a.u.). With “GTTGTTGATGTGATTGTGTGTATTCAAGTAGAGATTGGGTCGGAGTCACCTAGTGCAG” the binding signal was 3240 fluorescence intensity (a.u.). For “ACTATTTCTCCAGATAGTAGTAGTAACTCTTACGTCATGGCGGAGTCACCTAGTGCAG”, the binding signal was 4910 fluorescence intensity (a.u.). With “CGGCCCACCCACCAACCACCACCACCACCACCACACCCGCCGGAGTCACCTAGTGCAG” the binding signal was 3740 fluorescence intensity (a.u.). For “GCTTCGTGGGCCTCTCACTTGAGTCACTGGCACTCCATTCCGGAGTCACCTAGTGCAG”, the binding signal was 3570 fluorescence intensity (a.u.). With “CTCACCACCACCGTCGTCATCGTCGTCGTCACCCTCCTCCCGGAGTCACCTAGTGCAG” the binding signal was 6620 fluorescence intensity (a.u.). For “ACACTATTAATTGTTTTATTAGGTTTCAGACGTTATTTTGCGGAGTCACCTAGTGCAG”, the binding signal was 3150 fluorescence intensity (a.u.). “TAAAGTAGTTTTACACGTAAATCAGATGCTGACGTCAGCGCGGAGTCACCTAGTGCAG” was tested, and the binding signal was 48600 fluorescence intensity (a.u.). In the case of “CGTCCGCAGCACGCCACGGTAGCGCGACACCCGGCCTTCCCGGAGTCACCTAGTGCAG”, the binding signal is reported as 4600 fluorescence intensity (a.u.). “CATCAGATGCGCCCATCGCTTGAAGGAGAGACGCCGAGACCGGAGTCACCTAGTGCAG” was tested, and the binding signal was 27300 fluorescence intensity (a.u.). For “TCAGCTGCGTCACCCGAGTCCTCCACTCGTCTCCGCTATTCGGAGTCACCTAGTGCAG”, the binding signal was 5650 fluorescence intensity (a.u.). With “TTGTGGTACGATACTAGTACTACTAGTAGACTAGTAGCAGCGGAGTCACCTAGTGCAG” the binding signal was 3260 fluorescence intensity (a.u.). In the case of “GACTAATCAAACAATTTCCCTCGCTATTAGTCACTGACAGCGGAGTCACCTAGTGCAG”, the binding signal is reported as 3590 fluorescence intensity (a.u.). In the case of “TCCTTCGATTCCAAGCATATAGTAATATATGACACGATGCCGGAGTCACCTAGTGCAG”, the binding signal is reported as 5000 fluorescence intensity (a.u.). In the case of “CAGTTAACCACCTAACTGATCAAACTCATTCATGTCACTCCGGAGTCACCTAGTGCAG”, the binding signal is reported as 5110 fluorescence intensity (a.u.). For “TACAAGTATAAAACTTTAGATACGTGGGATTAACACGTCACGGAGTCACCTAGTGCAG”, the binding signal was 6470 fluorescence intensity (a.u.). In the case of “CTTTGGCTTTTAGCCATAGACTTTGATCCATGAGTTAGAACGGAGTCACCTAGTGCAG”, the binding signal is reported as 40900 fluorescence intensity (a.u.). With “CAGGATGCCACGTCAGCGCCCTCTATCTCTTTCCCCTCCTCGGAGTCACCTAGTGCAG” the binding signal was 51300 fluorescence intensity (a.u.). With “CACGGCATCGGCATCGGCAGCCACGCCTCGCGTGGCACGGCGGAGTCACCTAGTGCAG” the binding signal was 4720 fluorescence intensity (a.u.). In the case of “CGGCGCAGATCCGGCGAGCGGCGGCGGCGGAAGCTGATGGCGGAGTCACCTAGTGCAG”, the binding signal is reported as 39900 fluorescence intensity (a.u.).
